The full ranking holds about 110,000 compounds; the median of “z-score” is about -0.1, and the highest 2% start at about 2. What follows is part of a selection rich in the highest values, with near analogues and random picks from the rest. The source made the active and inactive calls.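 The calls were made as follows: active = z-score in the third read window above 3 or below -3; inactive = the rest.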

For 112 molecules, z-score results are on record in PubChem BioAssay AID488969 (Vanderbilt High Throughput Screening Facility, 2010).

The target of this experiment is Metabotropic glutamate receptor 8 (Rattus norvegicus) (UniProt P70579). Briefly: mGluR8 Gi/Go-coupled signaling modulation – cell-based, rat, thallium flux, HTS, primary screen (AID 488969). As to conditions: HEK293 rat mGluR8, GIRK (G protein-gated inwardly rectifying potassium channel) thallium flux, FluoZin2; at 10 µM; stronger effect = higher value; submaximal glutamate (EC20) added with thallium.
Sequence of Metabotropic glutamate receptor 8 (Rattus norvegicus) (P70579 whole entry, looked up): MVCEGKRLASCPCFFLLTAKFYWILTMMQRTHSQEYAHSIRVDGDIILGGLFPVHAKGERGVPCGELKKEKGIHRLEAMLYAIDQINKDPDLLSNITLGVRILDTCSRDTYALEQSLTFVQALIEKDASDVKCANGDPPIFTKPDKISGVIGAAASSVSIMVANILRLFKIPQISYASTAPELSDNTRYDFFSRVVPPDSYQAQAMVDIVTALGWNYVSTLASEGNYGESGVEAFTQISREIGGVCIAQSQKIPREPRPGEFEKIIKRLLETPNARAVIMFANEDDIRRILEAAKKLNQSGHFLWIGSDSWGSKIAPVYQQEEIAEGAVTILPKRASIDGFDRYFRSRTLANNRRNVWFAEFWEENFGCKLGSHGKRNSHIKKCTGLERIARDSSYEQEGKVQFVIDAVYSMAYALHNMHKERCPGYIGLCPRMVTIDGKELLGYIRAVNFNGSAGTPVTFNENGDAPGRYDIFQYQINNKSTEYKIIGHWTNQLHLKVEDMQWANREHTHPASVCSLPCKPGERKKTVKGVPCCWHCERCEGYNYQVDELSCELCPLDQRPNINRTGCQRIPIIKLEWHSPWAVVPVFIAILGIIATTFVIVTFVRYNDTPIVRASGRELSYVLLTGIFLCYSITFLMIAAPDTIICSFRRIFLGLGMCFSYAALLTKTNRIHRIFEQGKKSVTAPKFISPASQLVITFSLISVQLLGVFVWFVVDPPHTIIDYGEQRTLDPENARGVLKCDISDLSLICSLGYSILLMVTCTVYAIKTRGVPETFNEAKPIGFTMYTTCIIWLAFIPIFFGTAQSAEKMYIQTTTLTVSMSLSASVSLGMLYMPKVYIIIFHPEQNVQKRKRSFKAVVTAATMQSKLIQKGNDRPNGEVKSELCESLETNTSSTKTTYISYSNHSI
For the molecule `CCOc1ccc2nc(NC(=O)c3ccoc3C)sc2c1`, the z-score is -0.855.

`CC1SCC(=O)N(CC(=O)NCc2ccccc2)C1=O` (configuration not stated) returned a z-score of -0.233.

`COc1cccc(NC(=S)N/N=C2/CCCCc3ccccc32)c1`: the z-score was 8.28 (active).

For the molecule `O=C(O)COCCN1CCN(C(c2ccccc2)c2ccc(Cl)cc2)CC1` (configuration not stated), the z-score was 0.16.

With `C=C(C)c1cccc(C(C)(C)NC(=O)Nc2ccc(C)cn2)c1`, the z-score came out at -0.34.

As to `COc1ccc(Cl)cc1C(=O)CSc1nnnn1C1CCCC1`, the z-score is 7.32 (active).

`COc1ccc(NC(=O)C(=O)NCCC2=CCCCC2)c(OC)c1` displayed a z-score of -0.33.

For `COc1cccc(/C=N/n2cnc3ccccc32)c1OC`, the z-score worked out at -0.147.

As for `CC(C)OC(=O)c1cccnc1N1CCN(c2ccc(F)cc2)CC1`, the z-score is -0.216.

Regarding `CCOc1ccc(N2C(=O)CC(SC(=NC)Nc3ccc(F)cc3)C2=O)cc1` (configuration not stated), the z-score is 3.7 (active).

`CC(C)C1Oc2ccccc2N(CC(=O)NCCCN2C(C)CCCC2C)C1=O` (configuration not stated): the z-score is 0.132.

Molecule `O=C(NC(=S)Nc1nc2c(s1)CCCC2)c1ccc(C(=O)c2ccccc2)cc1` registered a z-score of 2.41.

As to `Cc1ccc(C(=O)N[C@H](C(=O)OCC(=O)NC2CCS(=O)(=O)C2)C(C)C)cc1` (some centres not stated), the z-score was -0.0806.

As to `O=c1[nH]c2ccc(Cl)cc2c(=O)n1Cc1ccco1`, the z-score was 5.27 (active).

`O=C(CN1C(=O)c2ccccc2C1=O)N1CCN(c2nnc(-c3ccccc3)c3ccccc23)CC1` displayed a z-score of 0.179.

Take `COc1ccc(OC)c(C(=O)c2ccc(C(=O)Nc3cccc4ccccc34)cc2)c1`: the z-score was 0.682.

`O=C(CSc1nnc2n1CCCN2C(=S)Nc1ccc(Cl)cc1)c1ccccc1` had a z-score of -0.14.

`CCc1nc2ccccc2[nH]1` gave a z-score of 0.00543.

For the molecule `COc1ccccc1C(=O)N/C(=C\c1ccc2c(c1)OCO2)C(=O)NCCc1nc2ccccc2[nH]1`, the z-score was determined as -1.09.

Turning to `CCn1nc(C(=O)N2CCN(Cc3ccc4c(c3)OCO4)CC2)c2ccccc2c1=O`, the z-score is -0.474.

Consider `CSc1nc(C)cc(Oc2ccc(OCCOc3ccccc3)nn2)n1`, for which the z-score was -0.702.

The molecule `O=C(Nc1ccccc1)N1CCc2ccccc21` yielded a z-score of -0.39.

Molecule `O=C(NCCc1ccccc1)c1ccco1` registered a z-score of -0.2.

As for `Nc1sccc1C(=O)c1ccccc1`, the z-score was 11 (active).

Turning to `Cc1nc2ccc(NS(=O)(=O)c3ccc4c(c3)OCCO4)cc2s1`, the z-score was 3.48 (active).

For the molecule `COc1cccc(-n2c(SCC(=O)NCCC3=CCCCC3)nc3n[nH]c(C)c3c2=N)c1`, the z-score was 8.62 (active).

`COc1ccc2c(c1)c1nc3ccccc3nc1n2CC(=O)OC(C)C`: the z-score is 0.485.

Turning to `Cc1cc(NC(=O)c2cnccn2)no1`, the z-score was -0.0463.

The molecule `O=C(Nc1cnn(Cc2ccccc2)c1)c1nc2ncccn2n1` registered a z-score of -0.222.

For `COc1ccccc1C(O)Cc1nc2ccccc2n1C` (configuration not stated), the z-score is -0.393.

`CS(=O)(=O)N(CC(=O)NCc1ccncc1)c1ccc(Cl)c(Cl)c1` came in with a z-score of -0.214.

`CC(OC(=O)CCc1nc2ccccc2c(=O)[nH]1)C(=O)NC1CCCC1` (configuration not stated): the z-score is -0.356.

In the case of `Cc1ccc(S(=O)(=O)NC(CC(C)C)C(=O)NCc2ccco2)cc1` (configuration not stated), the z-score was determined as 0.0163.

`CC12CC(NC(=O)N1c1cccc(C(=O)N3CCN(c4ccccc4)CC3)c1)c1ccccc1O2` (configuration not stated) showed a z-score of -0.354.

Turning to `CCC(C)(C)C1CCC(=NNC(=O)c2ccoc2C)CC1` (configuration not stated), the z-score was -0.259.

For `CCCN(CCC)CCCOC(=O)c1ccc(Cl)cc1Cl`, the z-score is 3.95 (active).

In the case of `O=C(Nc1ccccc1)N1CCN(c2ccc(F)cc2)CC1`, the z-score is 0.147.

Molecule `CCc1ccc(-c2nc(NC(=S)NC(=O)c3cccs3)sc2C)cc1` displayed a z-score of 0.595.

In turn, `COC(=O)CSc1nc2ncccc2[nH]1` had a z-score of 2.69.

The molecule `COC(=O)COc1ccc(S(=O)(=O)Nc2ccc3c(c2)OCO3)cc1` yielded a z-score of -0.955.

As for `CN1CCN(CCCNC(=O)c2ccc3c(c2)N(Cc2ccccc2)CCS3)CC1`, the z-score was 0.775.

`CCCCOc1cccc(C(=O)NC(=S)Nc2cccc(C(F)(F)F)c2)c1` returned a z-score of 1.84.

With `CC12CN(Cc3ccccc3)CC(C)(CN(Cc3ccccc3)C1)C2=NO`, the z-score is 2.4.

As for `CCOC(=O)C1CCCN(C(=O)c2cc(=O)c3ccccc3o2)C1` (configuration not stated), the z-score worked out at 2.91.

As for `O=C(COC(=O)C1CCN(S(=O)(=O)c2ccc3c(c2)OCCO3)CC1)Nc1cc(C(F)(F)F)ccc1Cl`, the z-score was -0.303.

Take `Cc1ccc(Cl)c(OCC(=O)Nc2sc(C)c(C)c2C#N)c1`: the z-score was 0.877.

Molecule `Cn1c(=O)c(NCCc2ccccc2)c2c3c(cccc31)C(=O)c1ccccc1-2` showed a z-score of 1.94.

In turn, `CC1=C(C(=O)OC(C)C)C(c2cncc(-c3ccc(F)cc3)c2)C(C#N)=C(N)O1` (configuration not stated) yielded a z-score of -0.367.

The molecule `O=C(NC(NC(=S)Nc1ccccc1C(=O)O)C(Cl)(Cl)Cl)c1ccco1` (configuration not stated) yielded a z-score of -0.106.

`O=C(Nc1ccc2oc(-c3ccncc3)nc2c1)c1ccccc1F` displayed a z-score of -0.225.

As for `O=C(Nc1ccon1)c1cc(-c2ccccc2)nc2ccccc12`, the z-score is -1.67.

In turn, `Cc1[nH]n(-c2ccc([N+](=O)[O-])cc2)c(=O)c1C=NCCc1c(C)[nH]c2ccccc12` displayed a z-score of -0.0759.

As to `COc1ccc(NC(=O)CSc2nc3ccccc3c(=O)n2Cc2cccs2)c(OC)c1`, the z-score was 0.00897.

Molecule `CCn1c(SCC(=O)c2ccc(NC(C)=O)c(OC)c2)nnc1-c1ccc(NS(C)(=O)=O)cc1` yielded a z-score of -0.0548.

For the molecule `O=C1CC(c2ccncc2)c2cc3c(cc2N1)OCCO3` (configuration not stated), the z-score is 7.59 (active).

Regarding `CC1CCCN(S(=O)(=O)c2ccc(C(=O)Nc3nnc(-c4ccccc4Cl)o3)cc2)C1` (configuration not stated), the z-score is 3.98 (active).

`C=CCn1c(COc2ccc(Cl)cc2)nnc1SCC(=O)N1CC(=O)Nc2ccccc21` returned a z-score of -0.735.

Molecule `CCCOc1ccc(N2C(=O)CC(N3CCN(c4nc5ccccc5s4)CC3)C2=O)cc1` (configuration not stated) showed a z-score of 0.835.

Molecule `NS(=O)(=O)c1ccc(NC(=O)COC(=O)CCC2CCCCC2)cc1` gave a z-score of -0.157.

For `O=C(Nc1nc2c(s1)CCCC2)c1cccs1`, the z-score amounted to 0.315.

In turn, `COc1ccccc1NC(=O)Cc1c(F)cccc1Cl` displayed a z-score of -0.193.

Turning to `Cn1c(SCC(=O)c2cc3ccccc3o2)nnc1-c1ccccc1`, the z-score is 4.93 (active).

As to `CCOC(=O)c1sc(NC(=O)CN2CCCC2)c(C(=O)OCC)c1C`, the z-score worked out at -0.225.

The molecule `O=C(Nc1nc2ccccc2s1)c1cc(-c2ccccc2)nn1-c1ccccc1` came in with a z-score of 1.18.

Turning to `Cc1cc(C)n2nc(C(=O)OCC(=O)c3cc(C)n(C)c3C)nc2n1`, the z-score was -0.164.

As for `COc1ccc(-n2nnnc2SCC(=O)N2CCOCC2)cc1`, the z-score was 3.28 (active).

Molecule `Cc1cccc(NC(=O)C2CCCN2S(=O)(=O)c2cccc3cccnc23)c1` (configuration not stated) showed a z-score of 0.22.

In turn, `CCOC(=O)C1C(=O)CC(C)(O)C(C(=O)OCC)C1c1ccc(OC)cc1` (configuration not stated) gave a z-score of -0.0838.

On to `O=C(CSc1ncn[nH]1)Nc1nc(-c2ccccc2)cs1`, for which the z-score is 0.0129.

Consider `c1ccc(-c2ccc(-c3cnc4n3CCCCC4)cc2)cc1`, for which the z-score is 0.704.

The molecule `Cc1ccc(OCC(=O)NC(=S)Nc2ccc(Br)c(C)n2)cc1` displayed a z-score of 1.02.

`N#C/C(=C(/O)C(Cl)c1ccccc1)c1nc2ccccc2s1` (configuration not stated) returned a z-score of -0.476.

The molecule `C=CCNCc1cccn1-c1sc2c(c1C#N)CCCC2` registered a z-score of 2.43.

`CCN(CC)S(=O)(=O)c1ccc2nnn(OCC(=O)Nc3cccc(C#N)c3)c2c1` returned a z-score of -0.793.

`O=C(CSc1nnc(-c2ccc(Br)cc2)n1CCc1ccccc1)NC1CCS(=O)(=O)C1` (configuration not stated) came in with a z-score of -0.076.

On to `CCOC(=O)c1cnn2c1[nH]c(=O)c1ccccc12`, for which the z-score is 1.54.

`CC(C)(C)NC(=O)COC(=O)c1ccccc1OCC(=O)Nc1ccc(Br)cc1` showed a z-score of -0.154.

`CCCNC(=O)C(Cc1ccccc1)NS(=O)(=O)c1ccc2c(c1)CCC(=O)N2` (configuration not stated) yielded a z-score of 0.179.

In the case of `CNC(=O)c1[nH]cnc1C(=O)Nc1ccccc1C`, the z-score was determined as 0.825.

As for `CCOC(=O)c1sc(NC(=O)c2ccco2)nc1-c1ccccc1`, the z-score was 0.0322.

Molecule `Cc1cccc2c1N1C(=O)c3c(C(=O)O)cccc3C1CC2C` (configuration not stated) had a z-score of -0.265.

With `CC1CCCN(Cc2cccc(Oc3ccccc3)c2)C1` (configuration not stated), the z-score is 6.29 (active).

For the molecule `COc1cccc(C(=O)OCC(=O)Nc2cc(C)c(C)cc2[N+](=O)[O-])c1`, the z-score was -0.131.

The molecule `O=C(O)c1c(F)c(F)cc2ccccc12` registered a z-score of 0.365.

For `CCOc1ccc(/C=C2\SC(=O)N(CCNC(=O)C3COc4ccccc4O3)C2=O)cc1OC` (configuration not stated), the z-score is -0.337.

In turn, `N#Cc1c(N2CCN(C(=O)c3ccccc3Cl)CC2)nc(-c2ccccc2)c2c1CCCC2` yielded a z-score of -0.453.

For `CC1CCCN(c2ccc(C(=O)OCC(=O)N3c4ccccc4Sc4ccccc43)cc2[N+](=O)[O-])C1` (configuration not stated), the z-score was -0.269.

With `O=C(Nc1cccc(F)c1)c1ccccc1-c1ccccc1`, the z-score worked out at -0.369.

In turn, `CC1(C)CC2CC(C)(CN2C(=O)NC(=O)c2ccccc2)C1` (configuration not stated) yielded a z-score of -0.259.

`O=C(CC(=O)c1ccccc1)Nc1ccc2c(c1)OCCO2` gave a z-score of -0.987.

`Cc1cccc(C(=O)Nc2nnc(-c3ccco3)o2)c1`: the z-score is 0.11.

`CCOC(=O)c1ccc(NS(=O)(=O)c2ccc(SC)cc2)cc1`: the z-score was -0.12.

On to `CC(C)OC(=O)c1c2nc3ccccc3nc2n2c1[nH]c(=O)c1ccccc12`, for which the z-score was 16.9 (active).

For `Cc1cccc(N(C)C(=O)c2coc(=O)c3ccccc23)c1`, the z-score was determined as -0.042.

As to `Cc1ccc(NC(=S)N/N=C/c2c(Cl)cccc2Cl)c(C)c1`, the z-score was 9.31 (active).

Turning to `COC(=O)C(NC(=O)c1ccco1)(Nc1cc(C)ccn1)C(F)(F)F` (configuration not stated), the z-score was 0.329.

`CCCCN(CC)CCNC(=O)c1cc2c(=O)n(C)c3ccccc3c2n1C`: the z-score came out at 2.85.

The molecule `Cc1cccc(OCCn2c(=O)sc3ccccc32)c1` registered a z-score of -0.343.

In the case of `Cc1ccc(S(=O)(=O)Cc2nc3ccccc3c(=O)[nH]2)cc1`, the z-score was -0.19.

`COc1ccc(C(=O)c2cn[nH]c2-c2cc(Cl)ccc2O)cc1` had a z-score of -0.207.

As to `CSc1ccc(C(=S)N2CCN(CCO)CC2)cc1`, the z-score was 0.0369.

For `CSc1ccccc1NC(=O)c1ccoc1C`, the z-score was -0.082.

In the case of `CCN(CC)CCn1c(SCC(=O)NCc2ccco2)nc2c(sc3ccccc32)c1=O`, the z-score was -0.759.

Take `COc1cccc(C(CC(=O)Nc2cccc3ccccc23)NC(=O)c2ccccc2)c1` (configuration not stated): the z-score came out at 2.17.

`COc1ccc(N(CC(=O)NCc2ccccc2OC)S(=O)(=O)c2c(C)nn(C)c2C)cc1`: the z-score was -0.153.

`Cc1ccnc(NC(=O)CCC(=O)N(CC(=O)NC2CCCCC2)c2cccc(C)c2C)c1` gave a z-score of -0.622.

`O=C(CN1CCNCC1)Nc1ccc(Oc2ccccc2)cc1`: the z-score was 2.35.

Turning to `CCCN(CCC)CCNC(=O)c1cc2c(=O)n(C)c3ccccc3c2n1C`, the z-score was 1.86.

With `COc1ccc(/C(C)=C2/SC(=S)N(CCC(=O)O)C2=O)cc1`, the z-score was -0.343.

For the molecule `Cc1scc(C(=O)N/N=C/c2ccc(OC(C)C)cc2)c1C`, the z-score was 0.164.

For the molecule `CC(/C=N/NC(=O)c1nn(C)c(C)c1Br)=C\c1ccccc1`, the z-score is -0.0235.

Consider `Cc1ccccc1-c1n[nH]c(=S)o1`, for which the z-score stood at 0.676.
